Only a selection was taken, and hits are over-represented in it overall.
ST2 IL33 inh: inhibitors of human ST2 (IL1RL1) binding to IL-33. AlphaLISA ST2-Fc/biotin-IL-33 interaction, 1 h. inhibition, % for hits at 17 µM. AID 1259354. actives 2.3% (n = 78,000); in the data active means inhibition above about 30%
Target sequence (Q01638 whole entry, looked up): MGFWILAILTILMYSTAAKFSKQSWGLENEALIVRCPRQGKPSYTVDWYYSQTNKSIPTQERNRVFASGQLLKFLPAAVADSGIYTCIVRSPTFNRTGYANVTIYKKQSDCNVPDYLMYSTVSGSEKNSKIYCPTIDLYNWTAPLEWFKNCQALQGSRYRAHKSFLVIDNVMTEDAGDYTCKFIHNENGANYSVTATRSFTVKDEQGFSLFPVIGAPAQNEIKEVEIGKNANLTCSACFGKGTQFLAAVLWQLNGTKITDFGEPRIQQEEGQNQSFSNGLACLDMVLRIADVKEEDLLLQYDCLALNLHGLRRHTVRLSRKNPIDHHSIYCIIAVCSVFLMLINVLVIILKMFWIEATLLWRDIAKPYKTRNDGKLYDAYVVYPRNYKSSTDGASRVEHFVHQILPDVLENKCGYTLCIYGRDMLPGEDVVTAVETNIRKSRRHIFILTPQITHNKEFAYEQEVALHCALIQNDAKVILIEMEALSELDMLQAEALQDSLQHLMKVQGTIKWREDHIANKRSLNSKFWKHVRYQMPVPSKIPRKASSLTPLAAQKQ
An asterisk follows results filed as active; i = inactive.

SMILES | ST2 IL33 inh
c1ccc(C2=Nc3ccccc3SC2)cc1 | i
CCOc1ccc2c(c1)C(=O)c1cc(OCC)ccc1-2 | 46.0%*
CN(CC(=O)NCc1ccc2c(c1)OCO2)S(=O)(=O)c1ccc2c(c1)CCC(=O)N2 | i
CN1CCN([C@@H]2[C@H](O)[C@H](CO)O[C@@H]2CNC(=O)Nc2cccc(Cl)c2)CC1 | i
COCCC1CCCCN1C(=O)c1cccc2[nH]c(C)nc12 (stereo not drawn) | i
O=c1c2c3c(sc2n(Cc2cc(=O)n4ccccc4n2)c(=O)n1Cc1ccccc1)CCCC3 | i
NC(=O)c1cccc(CC2CCN(C(=O)CCc3cccc(F)c3)C2)c1 (stereo not drawn) | i
Cc1cccc(C(=O)N2C(C)CCCC2C)c1 (stereo not drawn) | i
COc1cc(S(=O)(=O)Nc2ccccn2)ccc1Cl | i
C=C(C)COc1ccccc1C(=O)NC(C)c1nc(-c2cccnc2)no1 (stereo not drawn) | i
Cn1c(SCC(=O)Nc2ccc(Br)cc2)nnc1-c1ccc(N)cc1 | i
CCN(CC)C(=O)C1CCCN(Cc2cc(OC)ccc2OC)C1 (stereo not drawn) | i
COc1cc(OC)cc(C(=O)N2CCN=C2SCc2c(F)cccc2Cl)c1 | i
O=C(Cn1c(=O)n(Cc2ccccc2)c(=O)c2ccccc21)c1ccc(F)cc1 | i
N#CSC(C#N)Cc1ccc([N+](=O)[O-])cc1 (stereo not drawn) | 51.0%*
CCCCNc1nc2c(c(=O)n(Cc3cccc(Br)c3)c(=O)n2C)n1C | 32.0%*
Cc1cc(C(=O)Nc2ccc(N3CCOCC3)cc2)ccc1[N+](=O)[O-] | i
Nc1ncnc(N2CCN(c3ccccc3Cl)CC2)c1[N+](=O)[O-] | i
N#C/C(=C\Nc1ccccc1F)c1nc(-c2cc3cc([N+](=O)[O-])ccc3oc2=O)cs1 | i
c1ccc(OCCCN2CCOCC2)cc1 | i
O=C(Nc1ccccc1Cl)c1ccccc1[N+](=O)[O-] | i
O=C(c1sc2cc([N+](=O)[O-])ccc2c1Cl)N1CCOCC1 | i
COc1ccccc1C(=O)Nc1ccc(-c2nc3cc(C)ccc3o2)cc1 | i
O=C(NC1CCCCC1)N1Cc2[nH]cnc2C[C@H]1c1nc(-c2ccc3ccccc3c2)no1 | i
O=[N+]([O-])c1cc(C(F)(F)F)ccc1N1CCc2ccccc21 | 68.0%*
SMILES | ST2 IL33 inh
COc1cc(C2C3=C(CCCC3=O)NC3=C2C(=O)c2ccccc23)ccc1O (stereo not drawn) | i
COc1ccc(C[C@H](NC(=O)C2=C[C@@H](NC(=O)c3ccc(C)cc3)[C@@H](O)[C@H](O)C2)C(N)=O)cc1 | i
c1ccc(COc2cccc(CN3CCN(c4ncccn4)CC3)c2)cc1 | i
N#Cc1nc(COc2ccccc2Cl)oc1N1CCCCC1 | 65.0%*
CC(C)C[C@@H](N)C(=O)N(Cc1cnn(C)c1)C(C)C | i
CC(=O)Nc1ccc(N=Cc2nc(-c3ccc(Cl)cc3)oc2O)cc1 | 33.0%*
Cc1ccc(S(=O)(=O)N(C)CC(=O)Nc2ccc(I)cc2)cc1 | i
COc1ccc(OC)c(S(=O)(=O)Nc2ccc(S(N)(=O)=O)cc2)c1 | i
CN1CCC(N2CCOC(CCNC(=O)c3ccccc3O)C2)CC1 (stereo not drawn) | i
O=C(Nc1ccc([N+](=O)[O-])cc1)N1CCN(c2ccccc2F)CC1 | i
COc1ccc(CNc2ccc3c(c2)ncn3C2CCCCC2)cc1 | 39.0%*
COc1ccc2cc3cc(C(=O)Nc4ccccc4F)sc3nc2c1 | 41.0%*
COc1ccc(C2=Nn3c(nnc3-c3ccccc3Cl)SC2)cc1 | i
Cc1ccc(C)c(NCC(O)Cn2c(C)c(C)c3ccccc32)c1 (stereo not drawn) | i
Cc1sc2ncn(CC(=O)N3CCCC3)c(=O)c2c1S(=O)(=O)N1CC(C)CC(C)C1 (stereo not drawn) | i
Cc1cccc(N2C(=O)c3cc4ccccc4cc3C2=O)c1 | i
O=C(NCCCN1CCOCC1)c1ccc2c(c1)ncn2C1CCCC1 | i
Cc1ccccc1NC1=CC(=O)CC(C)(C)C1 | i
Cc1ccc(C(=O)c2ccccc2C(=O)O)c(C)c1 | i
COc1ccc(C(=O)Nc2nc3c(s2)C[C@@H]2[C@](C)(CO)[C@H](O)CC[C@@]2(C)[C@@H]3CC(=O)N2CCC(C(N)=O)CC2)cc1 | i
CCc1cc2c(=O)c(-c3ccc4c(c3)OCO4)coc2cc1OC(C)C | i
O=C(O)c1ccc2c(c1)C(=O)N(c1cccc(Cl)c1)C2=O | i
O=[N+]([O-])c1ccc(-c2cn3cc(Br)ccc3n2)cc1 | 31.0%*
CC(=O)N[C@H]1CC[C@]2(C)CC[C@@H]([C@H](C)C(=O)NCCN3CCCC3)[C@H](O)[C@H]2[C@@H]1C | i
O=C(c1cc2ccccc2oc1=O)N1CCN(S(=O)(=O)c2cc3c4c(c2)CCN4C(=O)CC3)CC1 | i
Cc1ccc(C(=O)N2CCCC(CCc3ccc(F)c(F)c3)C2)cc1O (stereo not drawn) | i
Cc1nn(C)c(C)c1CCC(=O)N(C)Cc1nc(-c2ccccc2)no1 | i
COc1cc(/C=C2/C(=O)N(c3ccccc3)N=C2C)ccc1OCCOCCOc1ccccc1 | 45.0%*
O=C(NCCNc1ccc(Cl)cc1[N+](=O)[O-])c1ccc(Br)o1 | i
COc1ccc(C(O)=C2C(=O)C(=O)N(CCN3CCNCC3)C2c2ccc(F)cc2)cc1 (stereo not drawn) | i
